The text below walks through data of PubChem BioAssay AID2685 (National Center for Advancing Translational Sciences (NCATS), 2010).

Hit rate of the full screen: of about 320,000 compounds, about 2,100 (0.66%) were called active. Another 53% or so got no clear call; they are omitted. Calls follow the shape of the dose curve; as a rule, active = well fitted inhibition curve with a large enough effect in the signal ratio, with a control signal flat (not every such curve was filed as active); inconclusive = small, poorly fitted or top-dose-only effect, or effect the other way, or a change in a side signal; inactive = flat fitted curve, though single readings scatter; the % refers to the signal ratio. This excerpt belongs to a sample that is enriched for actives.
Potency is read from the fitted curve at half-maximal effect.

This assay is described as follows: qHTS Assay for Lipid Storage Modulators in Drosophila S3 Cells.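 As to cell number change: cells counted by Cell Tracker Red CMTPX staining in the red channel.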 As to lipid storage change, negative = inhibition: % is scaled to controls: 0 for no effect and ±100 for the full control effect. The note with it: BODIPY lipid droplet fluorescence, 18-24 h, cells fed with added oleic acid; cell number change: measured here: cell count max response; series mostly up to 46.1 µM; lipid storage change, negative = inhibition: at the top concentration. A digest of the protocol: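 Drosophila S3 cells loaded with oleic acid (400 uM, as added) and compounds at several concentrations; lipid droplets imaged by 488-nm laser-scanning cytometry, 500–530 nm intensity and object ratio to cell channel. Percent activity normalized to 20 uM Triacsin C.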
For the compound `COc1ccc(/C=C/c2cc(C(F)(F)F)[nH]c(=O)n2)cc1OC`, the “lipid storage change, negative = inhibition” value is -12.5% (inactive) and the cell number change is 7.45%. The corresponding values for `COC(=O)c1ccc(NC(=O)CN2CCCC2)cc1` are -7.98% (inactive) and -13.3%. The corresponding values for `Cc1ccc(S(=O)(=O)NCCC(=O)NCCOc2ccccc2)cc1` are -20.7% [at 0.0737 µM] (inactive) and 2.02%. The corresponding values for `CCCCNC(=O)C1CCN(Cc2ccc(OCc3ccccc3)cc2)CC1` are -3.1% (inactive) and -13%. For `O=C(CCl)Nc1ccc(N=Nc2ccccc2)cc1`, the Potency is 5.8 µM (active) and the cell number change was -14.8%. Take `N#Cc1cccc(S(=O)(=O)Nc2c(NC3CCCCC3)c3ccccc3oc2=O)c1`: the compound was called inactive and the cell number change is -28.3%.

With `Cc1ccc(NC(=O)C2CCN(S(C)(=O)=O)CC2)cc1`, the “lipid storage change, negative = inhibition” value is -13.2% (inactive) and the cell number change was 1.04%. `COc1ccc(CCNC(=O)COc2ccc(S(=O)(=O)N3CCOCC3)cc2)cc1`: the compound was classed as inactive. Turning to `Cc1ccc(C(C)C)c(OCC(=O)Nn2c(C)nc3ccccc3c2=O)c1`, the outcome was inactive.

As for `O=C(Cc1cccc(F)c1)N1CCCC(CO)(Cc2ccc(F)cc2F)C1` (configuration not stated), the “lipid storage change, negative = inhibition” value is 18.2% (inactive) and the cell number change turned out to be 17.6%. In the case of `COc1ccc(-c2cc(C(=O)N3CCN(c4ccccc4F)CC3)c3ccccc3n2)c(OC)c1`, the Potency is 3.26 µM (active) and the cell number change came out at -25.7%. The corresponding values for `C(C#CCCCCCCCCC[n+]1ccccc1)#CCCCCCCCCC[n+]1ccccc1` are 13 µM (active) and 2.42%.

Turning to `O=S(=O)(N/N=C/c1cn(Cc2ccccc2)c2ccccc12)c1ccccc1`, the result was inactive and the cell number change is -19.2%.

With `COc1ccc(S(=O)(=O)N2CCN(c3ccccn3)CC2)c(OC)c1`, the outcome was inactive and the cell number change is -13%.

Take `CCc1ccc2oc(-c3ccc(NC(C)=O)cc3)nc2c1`: the Potency is 11.6 µM (active). Take `Cc1cccc(N2CCN(C(=O)c3ccc(CS(=O)Cc4ccc(Cl)cc4)o3)CC2)c1C` (configuration not stated): the compound was classed as inactive and the cell number change is -21%. The corresponding values for `COc1ccc(NC(=O)c2ccc(C(=O)Nc3ccc(OC)cc3OC)cc2)c(OC)c1` are “inactive” and 1.2%.

`COc1cccc(CNC(=O)C2CCN(S(=O)(=O)N3CCC4(CC3)OCCO4)CC2)c1`: the “lipid storage change, negative = inhibition” value was 22.2% (inactive) and the cell number change was 8.33%. Regarding `COc1ccc(N2CCN(C(=O)c3ccc4nc(N5CCCCC5)sc4c3)CC2)cc1`, the outcome was inactive.

Regarding `Cc1cc(N2CCOCC2)nc2cc(O)ccc12`, the outcome was inactive and the cell number change stood at -2.46%. The corresponding values for `CCn1c(C)[n+](CC)c2ccc(S(=O)(=O)N(C)C)cc21` are “inactive” and 4.86%. For `Cc1c(N)cccc1-c1nc2ccccc2[nH]1`, the “lipid storage change, negative = inhibition” value was -2.3% (inactive) and the cell number change stood at -2.56%. On to `Cc1ccc(C(NC(=O)C2CCCCC2)c2c(O)ccc3ccccc23)cc1` (configuration not stated), for which the Potency was 13 µM (active) and the cell number change is -26.6%. On to `O=C(CCc1nnc2n(Cc3ccc(Cl)cc3)c(=O)c3ccccc3n12)N1CCN(c2ccccn2)CC1`, for which the call was inactive and the cell number change was -18.3%.

Regarding `NC(=O)C(Cc1ccccc1)N1C(=O)c2ccccc2C1=O` (configuration not stated), the result was inactive and the cell number change was determined as -7.43%. The corresponding values for `Cc1ccc(NC(=O)CCSCCC(=O)Nc2ccc(C)c(C)c2)cc1C` are “inactive” and -13.5%. As to `CCOc1cc(/C=N/NC(=O)c2cccnc2)ccc1OC(=O)c1ccco1`, the outcome was inactive and the cell number change was -16.1%.

Take `CCOC(=O)c1c(NC(=S)N2CCOCC2)sc2c1CCN(C(=O)OCC)C2`: the “lipid storage change, negative = inhibition” value was -15.8% (inactive) and the cell number change is -10.4%. For the compound `O=C(NCCCN1CCOCC1)c1ccccc1`, the Potency is 20.6 µM (active) and the cell number change was -23.2%. Regarding `O=C(CN1C(=O)NC2(CCCCCCC2)C1=O)Nc1ccc(Cl)cc1`, the “lipid storage change, negative = inhibition” value was 26.3% (inactive) and the cell number change was 27.1%. For the compound `COC(=O)CON1C(=O)c2ccccc2C1=O`, the Potency is 25.9 µM (active) and the cell number change turned out to be -16.7%. As for `O=C(CSc1nc(O)cc(=O)n1-c1ccccc1)c1ccc(Br)cc1`, the cell number change was -4.08% and the lipid storage change, negative = inhibition is 26.5% [at 9.22 µM] (inactive). The corresponding values for `CNC(=O)Cn1c(C)cc(=O)c2cccc(C)c21` are 13.3% and 10.6% (inactive). Regarding `O=C(c1ccccc1)N1N=C(c2ccco2)CC1c1cccs1` (configuration not stated), the “lipid storage change, negative = inhibition” value is -0.755% (inactive) and the cell number change was 16.1%. In the case of `COc1ccc(-c2ccc3ccccc3n2)cc1`, the “lipid storage change, negative = inhibition” value is -22% (inactive) and the cell number change is -4.92%.

For `Cc1cccc(NCc2ccc(Br)cc2)n1`, the “lipid storage change, negative = inhibition” value was 6.89% (inactive) and the cell number change was -13.5%. The corresponding values for `O=C(N1CCCCC1)C12CC3CC(CC(C3)C1)C2` are 0.667% (inactive) and -0.102%.

`CCCn1c(SCC(=O)NC2CC2)nnc1-c1cccs1`: the “lipid storage change, negative = inhibition” value was -14.1% (inactive) and the cell number change is 9.09%. The corresponding values for `CC(C)Oc1ccc(S(=O)(=O)N2CCOCC2)cc1NC(=O)C1CCCCC1` are 14.6% (inactive) and 17%. Turning to `CCn1c(CCNC(=O)c2ccc(Cl)cc2)n[nH]c1=S`, the Potency is 1.84 µM (active) and the cell number change came out at 24.6%. `COc1ccc(CCNC(=O)COC(=O)c2cnc(C)cn2)cc1OC`: the call was inactive and the cell number change is 5.11%. Take `Cc1nn(Cc2ccc(C(=O)O)o2)c(C)c1[N+](=O)[O-]`: the “lipid storage change, negative = inhibition” value was -2.98% (inactive) and the cell number change is 19.3%. The corresponding values for `Cc1cc(C)cc(NC(=O)Cc2ccc(-n3cccc3)cc2)c1` are 12.5% (inactive) and -7.37%.
